Assay [1] is described as follows: Cell Viability - SK-N-SH (AID 435; calls by dose curve; note: potency is the fitted concentration of half-maximal effect). Particulars: SK-N-SH neuroblastoma cell viability qHTS. Put shortly:
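Human neuroblastoma line, 40 h exposure at 37 °C, ATP quantified via luciferase luminescence; DMSO and 100 uM tamoxifen define 0 and 100% inhibition for AC50 fitting.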

Assay [2] in a line: Cell Viability - N2a (AID 540).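 For activity change, negative = cytotoxicity: plate controls were DMSO alone for no effect and tamoxifen control for full effect.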 Note: nearly all actives have a fitted effect of over 45% in size. Note: potency is the fitted concentration of half-maximal effect. The following applies: N2a mouse neuroblastoma cell viability; activity change, negative = cytotoxicity: at 92.2 µM (top of the series). The method, boiled down: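 N2a mouse neuroblastoma, 1500 cells/well, 5 hr settle; compound 40 hr, 37 °C; CellTiter-Glo 20 min RT; luminescence; Hill-fit AC50.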
A short description of assay [3]: Cell Viability - H-4-II-E (AID 543). Note: nearly all actives have a fitted effect of over 35% in size. Note: potency is the fitted concentration of half-maximal effect. Put shortly:
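qHTS, rat hepatoma H-4-II-E, 1500 cells/well; 40 hr compound exposure, 37 °C; CellTiter-Glo ATP luminescence after 20 min RT; AC50 by standard Hill fit.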

A short description of assay [4]: Cell Viability - Renal Proximal Tubule (AID 545).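 Note: 0% = DMSO only and -100% = 100 µM tamoxifen; nearly all actives have a fitted effect of over 40% in size.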 Particulars: renal proximal tubule cells viability, primary cells of rat origin; activity change, negative = cytotoxicity: at 91.7 µM (top of the series). Put shortly: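 In this qHTS format, normal rat kidney-derived proximal tubule cells in complete culture medium receive compound titrations, then sit 40 hours at 37 °C before luciferase-based ATP quantitation; potency is reported as AC50 from concentration-response curves.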

Assay [5] is described as follows: Cell Viability - LYMP2-001 (AID 921).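 Note: cells exposed to compound for 24 h at 37 °C; nearly all actives have a fitted effect of over 70% in size.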 Note: potency is the fitted concentration of half-maximal effect. The method, boiled down:
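A lymphoblastoid cell line of human origin was treated with library compounds across a concentration series for 24 hours, and viable cell number was estimated from ATP-driven luciferase light output. Hill modeling gave AC50.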

A short description of assay [6]: MultiTox-Fluor Cytotoxicity Assay - LYMP1-001 - Live Cells (AID 947).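 Note: 0% = DMSO only and full inhibition = tetraoctylammonium bromide control.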
Assay [7] can be described thus: MultiTox-Fluor Cytotoxicity Assay - LYMP1-002 - Dead Cells (AID 960).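 Note: cells exposed to compound for 16 h at 37 °C; 0% = DMSO and 100% = tetraoctylammonium bromide; nearly all actives have a fitted effect of over 60% in size.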 Put shortly:
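Readout: fluorescence at 485/520 from cell-impermeant bis-AAF-R110 cleaved by proteases leaking from damaged cells. LYMP1-002 lymphoblastoid line, 16 hr compound treatment at 37 C, concentration-response in qHTS format; Hill-equation AC50 values.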

The nature of assay [8]: Cell Viability - LYMP1-003 - Assay at 40 hr (AID 964). Note: % is set by controls: 0 for no effect and ±100 for the full control effect; nearly all actives have a fitted effect of over 60% in size. The method, boiled down: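 LYMP1-003 lymphoblastoid cells, 2500/well; 5 hr preincubation, 40 hr compound exposure, 37 C; CellTiter-Glo 30 min RT; luminescence; Hill-fit AC50. Positive control tetraoctylammonium bromide.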
Assay [9] is described as follows: Cell Viability - LYMP2-004 (AID 966).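 Note: cells exposed to compound for 24 h; plate controls were DMSO only for no effect and tetraoctylammonium bromide control for full effect; nearly all actives have a fitted effect of over 65% in size.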 The method, boiled down: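 Luminescent ATP read-out (CellTiter-Glo, 30 min RT) after 24 hr compound exposure at 37 C; 2500 lymphoblastoid cells/well, complete medium. Decrease in ATP = cytotoxicity; AC50 from standard Hill model.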
Assay [10] in a line: Cell Viability - LYMP2-009 (AID 968).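 Note: cells exposed to compound for 24 h at 37 °C; 0% = DMSO alone and the full-kill end = tetraoctylammonium bromide at 92 µM; nearly all actives have a fitted effect of over 55% in size.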
A short description of assay [11]: Cell Viability - LYMP2-015 (AID 971).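 Note: cells exposed to compound for 24 h; 0% = DMSO only and full effect = 92 µM tetraoctylammonium bromide; nearly all actives have a fitted effect of over 55% in size.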 The method, boiled down:
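qHTS cytotoxicity: 2500 cells/well, 5 hr 37 C, compound 24 hr 37 C, CellTiter-Glo 30 min RT, luminescence. Loss of ATP = toxicity; AC50 via standard Hill fit.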

Assay [12] can be described thus: Cell Viability - LYMP2-017 (AID 972). For activity change, negative = cytotoxicity: % is set by controls: 0 for no effect and ±100 for the full control effect.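 Note: cells exposed to compound for 24 hours at 37 °C; nearly all actives have a fitted effect of over 55% in size.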 Note: potency is the fitted concentration of half-maximal effect. Put shortly: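 Luminescent ATP read-out (CellTiter-Glo, 30 min RT) reports viable cell number. Cells: human lymphoblastoid line, 2500 per well, 5 hr preincubation, 24 hr compound exposure at 37 C. AC50 is derived from qHTS concentration-response data using the standard Hill model.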
A short description of assay [13]: Cell Viability - LYMP2-019 (AID 973).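 For activity change, negative = cytotoxicity: 0% = DMSO alone and full effect = 92 µM tetraoctylammonium bromide.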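 Note: cells exposed to compound for 24 h at 37 °C; nearly all actives have a fitted effect of over 55% in size.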 Note: potency is the fitted concentration of half-maximal effect. Put shortly:
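qHTS, 1536-well; 2500 cells/well; 5 hr pre-incubation, 24 hr compound exposure, 37 C; CellTiter-Glo added, 30 min RT; luminescence read; AC50 via standard Hill equation.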

Assay [14] can be described thus: Cell Viability - LYMP2-010 (AID 981). Note: potency is the fitted concentration of half-maximal effect. Put shortly:
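qHTS cytotoxicity, 1536-well: 2500 cells/well, 5 hr settle, 24 hr compound at 37 C, CellTiter-Glo 30 min RT, luminescence read. Decrease in ATP = toxicity; AC50 via standard Hill equation. Positive control tetraoctylammonium bromide.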

Assay [15] can be described thus: qHTS assay for small molecule agonists of retinoid X receptor alpha signaling (AID 588544; calls by dose curve). The following applies: HEK293T RXRa-UAS-bla, beta-lactamase reporter, 18 h; 530 nm emission. A general note: qHTS replaces the single test concentration by a dilution series.
The target of assay [16] is Retinoic acid receptor RXR-alpha (Homo sapiens) (UniProt P19793). Described as above.
Retinoic acid receptor RXR-alpha (Homo sapiens), sequence (P19793 whole entry, looked up): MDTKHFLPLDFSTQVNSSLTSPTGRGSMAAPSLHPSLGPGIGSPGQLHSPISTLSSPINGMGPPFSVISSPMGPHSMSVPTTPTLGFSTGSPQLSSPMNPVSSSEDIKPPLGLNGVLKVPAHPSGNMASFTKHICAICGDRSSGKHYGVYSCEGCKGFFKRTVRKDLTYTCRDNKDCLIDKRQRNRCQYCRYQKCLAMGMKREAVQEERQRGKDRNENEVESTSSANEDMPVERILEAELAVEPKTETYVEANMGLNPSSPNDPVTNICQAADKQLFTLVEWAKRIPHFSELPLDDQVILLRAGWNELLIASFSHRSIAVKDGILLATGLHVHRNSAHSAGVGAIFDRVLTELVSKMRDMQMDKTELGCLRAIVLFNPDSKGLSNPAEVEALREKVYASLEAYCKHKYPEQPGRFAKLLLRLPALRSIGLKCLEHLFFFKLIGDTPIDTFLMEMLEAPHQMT
For assay [17], the target named is Thyroid hormone receptor beta (Homo sapiens) (UniProt P10828). Kind of assay: qHTS assay for small molecule antagonists of thyroid hormone receptor beta signaling (AID 588547; active = well fitted inhibition curve with a large enough effect in the signal ratio, with a control signal flat, not every such curve was filed as active; the % refers to the signal ratio;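 note: cells stimulated with 0.4 nM T3 agonist during compound exposure; % is set by controls: 0 for no effect and ±100 for the full control effect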). Particulars: TR-UAS-bla HEK293, beta-lactamase ratio, antagonist mode, 18 h. The method, boiled down:
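TR-UAS-bla GripTite HEK293 cells in 2% charcoal/dextran FBS medium were preincubated 4 h at 37 C, given compound (0.59 nM to 92 uM) plus 0.4 nM T3 (final) for 18 h, then CCF4 for 2 h at RT; Hill fit gave IC50.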

The nature of assay [18]: qHTS assay for small molecule disruptors of the mitochondrial membrane potential - 5 hr assay (AID 651755; calls by dose curve; note: nearly all actives have a fitted effect of over 40% in size; note: potency is the fitted concentration of half-maximal effect). The method, boiled down:
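Seed HepG2 overnight, add compound, incubate 5 hr at 37C and 5% CO2, stain 30 min with Mito-MPS, then measure monomer (490/535 nm) and aggregate (540/590 nm) fluorescence.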

Assay [19] in a line: qHTS assay for small molecule agonists of the antioxidant response element (ARE) signaling pathway measured by Nrf2-dependant transcriptional activity (AID 720636; active = well fitted curve in the direction sought with a large enough effect in the repeat runs; an effect the other way counts as inactive or inconclusive; note: potency is the fitted concentration of half-maximal effect). Put shortly: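 Nrf2-dependent transcription is measured in ARE-luc HepG2 cells: compound is applied for 16 hr at 37 C after a 6 hr attachment period, and luciferase activity is quantified by luminescence using ONE-Glo.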

Assay [20] addresses Nuclear receptor subfamily 1 group I member 2 (Rattus norvegicus) (UniProt Q9R1A7). Briefly: qHTS assay for small molecule activators of the rat pregnane X receptor (rPXR) signaling pathway (AID 651751; call rule not given here; note: 0% is about no effect). The following applies: rPXR reporter cells, luciferase (One-Glo), 24 h.

“And” between values parts separate entries of the source, which are not always exact repeats. Equal entries are not always repeated. Results filed as inconclusive are left out. The source made the active and inactive calls. Unless noted, calls come from the whole dose curve; as a rule, active = well fitted curve in the direction sought with a large enough effect; inconclusive = small, poorly fitted or top-dose-only effect, or another doubt; inactive = no such curve, though single readings can be large; an effect the other way counts as inactive or inconclusive. Bounds are passed on as bounds.

Thyroid hormone receptor beta (Homo sapiens), sequence (P10828 whole entry, looked up): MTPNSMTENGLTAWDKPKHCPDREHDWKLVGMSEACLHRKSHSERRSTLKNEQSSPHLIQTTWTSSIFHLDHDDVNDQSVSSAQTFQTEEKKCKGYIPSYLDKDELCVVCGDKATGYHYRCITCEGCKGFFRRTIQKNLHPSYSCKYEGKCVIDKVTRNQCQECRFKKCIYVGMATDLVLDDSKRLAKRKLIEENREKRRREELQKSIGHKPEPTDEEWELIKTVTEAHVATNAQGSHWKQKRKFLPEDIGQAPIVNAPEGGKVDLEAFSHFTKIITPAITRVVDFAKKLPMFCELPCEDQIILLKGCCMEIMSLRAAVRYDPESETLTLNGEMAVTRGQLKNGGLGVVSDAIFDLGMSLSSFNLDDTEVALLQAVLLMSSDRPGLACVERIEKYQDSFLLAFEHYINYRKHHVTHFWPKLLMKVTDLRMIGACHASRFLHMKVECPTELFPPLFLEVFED
Nuclear receptor subfamily 1 group I member 2 (Rattus norvegicus), sequence (Q9R1A7 whole entry, looked up): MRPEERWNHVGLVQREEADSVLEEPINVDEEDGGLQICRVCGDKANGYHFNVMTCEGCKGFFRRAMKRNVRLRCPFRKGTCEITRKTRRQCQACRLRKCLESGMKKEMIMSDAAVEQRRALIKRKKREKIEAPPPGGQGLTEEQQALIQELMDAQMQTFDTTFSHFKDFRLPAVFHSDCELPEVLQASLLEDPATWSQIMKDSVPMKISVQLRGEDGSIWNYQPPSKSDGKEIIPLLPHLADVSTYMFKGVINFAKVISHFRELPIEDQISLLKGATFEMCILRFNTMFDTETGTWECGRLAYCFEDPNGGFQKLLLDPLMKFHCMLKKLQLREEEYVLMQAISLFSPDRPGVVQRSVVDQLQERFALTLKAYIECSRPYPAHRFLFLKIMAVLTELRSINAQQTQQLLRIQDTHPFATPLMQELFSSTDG

For `C=CC(=O)CC`, in [1], the Potency was > 92 µM (inactive). Further, in assay [2], the activity change, negative = cytotoxicity is 4.36% (inactive). In addition, the Potency result in assay [3], in assay [4], in [5], in assay [6], in [7] and in [8] was “inactive” in each case. In addition, the Potency entry in [9], in assay [10], in assay [11], in assay [12], in assay [13] and in assay [14] was “inactive” throughout. For the same compound, the Potency entry in [16], in assay [18] and in assay [19] was “inactive” in each case. In addition, the max response was -11.5% in assay [15] and 9.91% (inactive) in assay [20]. In assay [17], the activity change % (negative = inhibition) is 9.8% (inactive).
For the compound `Brc1cc(Oc2cc(Br)c(Br)c(Br)c2Br)c(Br)c(Br)c1Br`, the Potency in [1] is > 92 µM (inactive). Further, the activity change, negative = cytotoxicity in [2] was -25% (inactive). Moreover, the Potency entry in assay [3], in assay [4], in assay [5], in assay [6], in [7] and in assay [8] was “inactive” in each case. Besides, the Potency result in assay [9], in assay [10], in assay [11], in assay [12], in [13] and in [14] was “inactive” in each case. The Potency result in [16], in assay [18] and in [19] was “inactive” throughout. In addition, the max response in [15] was 21.6%; in [20], 2.26% (inactive) and 7.81% (inactive). Also, the activity change % (negative = inhibition) in [17] was 1.8% (inactive) and 9.48% (inactive).
For `CCN(CC)c1ccc(N)cc1`, the activity change, negative = cytotoxicity in assay [2] is -118% (active). The Potency in [3] is 79.4 µM (active); in assay [18], 29.8 µM (active). The Potency result in assay [7] was “inactive”. In addition, the max response in assay [20] is 3.24% (inactive).
For `Cc1ccc(O)c(N)c1`, the Potency entry in [4], in [6], in [7] and in assay [16] was “inactive” each time. Besides, the Potency is 50.1 µM (active) in assay [5]; 50.1 µM (active) in assay [12]; 39.8 µM (active) in assay [13]; 39.8 µM (active) in assay [14]; 33.5 µM (active) in assay [18]; 42.2 µM (active) in [19]. Further, the max response is 23.6% in [15] and 12.1% (inactive) in assay [20]. Moreover, the activity change % (negative = inhibition) in [17] is -10.8% (inactive).
`O=C(O)c1ccc([N+](=O)[O-])cc1`: the Potency in assay [1] is > 92 µM (inactive). Also, the activity change, negative = cytotoxicity in [2] is 9.32% (inactive). Besides, the Potency result in assay [3], in [4], in assay [5], in assay [6], in [7] and in assay [8] was “inactive” in each case. In addition, the Potency result in [9], in assay [10], in [11], in assay [12], in assay [13] and in assay [14] was “inactive” each time. The Potency result in [16], in assay [18] and in assay [19] was “inactive” each time. For the same compound, the max response in assay [15] was -0.875% and -5.25%; in [20], -2.43% (inactive) and -1.7% (inactive). In assay [17], the activity change % (negative = inhibition) was -4.73% (inactive).
`Brc1cc(Br)c(Oc2cc(Br)c(Br)cc2Br)cc1Br`: in assay [1], the Potency was > 92 µM (inactive). Further, the Potency entry in assay [3], in assay [4], in assay [5], in assay [6], in [7] and in assay [8] was “inactive” throughout. The Potency result in assay [9], in assay [10], in [11], in [12], in [13] and in [14] was “inactive” in each case. For the same compound, the Potency result in assay [18] and in [19] was “inactive” each time. Also, the activity change % (negative = inhibition) in [17] is 17.2% (inactive). In addition, the max response in [20] is -2.15% (inactive).
With `S=C(NC1CCCCC1)NC1CCCCC1`, in assay [2], the Potency is 31.6 µM (active). Also, the Potency result in assay [4], in assay [5], in [6], in assay [7], in assay [8] and in [9] was “inactive” in each case. Besides, the Potency entry in assay [10], in [11], in assay [12], in assay [13], in assay [14] and in assay [16] was “inactive” each time. The Potency result in assay [18] and in [19] was “inactive” each time. In addition, the max response is 7.4% in assay [15] and 8.83% (inactive) in assay [20]. The activity change % (negative = inhibition) in [17] was 30% (inactive).

Source of the values: PubChem BioAssay (NCATS).
